These entries were drawn from the full list.
aSyn UTR act = Activators working through SNCA 5'UTR binding (MLPCN); alpha-synuclein 5'UTR reporter, activators screen; activity score, % (tested at 7.5 µM), hits read low; actives 7.1% (n = 300,000); in the data active = activity score below about -60%
* marks the source's active call; other numbers are inactive results.

SMILES	aSyn UTR act
O=C1NC(=O)N(c2ccccc2)C(=O)/C1=C\C=C\c1ccccc1	-118.6*
COc1ccc(CNCCc2c(C)[nH]c3ccc(OC(F)(F)F)cc23)c(OC)c1	90.5
CN1C(=O)/C(=C\c2ccc(N3CCCCC3)o2)C(=O)NC1=S	-162.2*
N#Cc1ccccc1NC(=O)CN1CC=C(c2ccccc2)CC1	-62.8*
C=C1C(=O)O[C@@H]2C[C@@H](C)[C@H]3C=CC(=O)[C@]3(O)C[C@@H]12	-116.6*
Cc1ccc(C[n+]2c(-c3ccc(C)cc3)cc(-c3ccc(C)cc3)cc2-c2ccc(C)cc2)cc1	95.2
CCCCCCCCCCCCCCCC[N+](C)(C)C	97.6
C/C=C(\C)C(=O)OC1C(C)=C2C(C1OC(=O)CCCCC)C(C)(OC(C)=O)CC(OC(=O)CCC)C1(O)C2OC(=O)C1(C)O (stereo unspecified)	108.1
CCCCCCCSc1cc(OC)c(CCN(C)C)cc1OC	57.7
Cc1cccc(-n2c(O)c(/C=C3/C(c4ccccc4)=Nc4ccccc43)c(=O)[nH]c2=O)c1	-174.0*
C=C1C(=O)O[C@H]2C[C@@H](C)[C@@H]3C=CC(=O)[C@@]3(C)C[C@H]12	-151.1*
COc1ccccc1CN1CCCC(C(=O)c2ccccc2SC)C1 (stereo unspecified)	52.1
CC(=O)Nc1ccccc1C(=O)OCc1ccc(F)cc1	-84.2*
C=C1C(=O)O[C@@H]2C[C@@H](C)[C@@H]3C=CC(=O)[C@@]3(C)[C@@H](OC(=O)CC(=O)O[C@H]3[C@@H]4C(=C)C(=O)O[C@@H]4C[C@@H](C)[C@@H]4C=CC(=O)[C@]43C)[C@H]12	116.1
O=C1NC(=O)N(Cc2ccco2)C(=O)/C1=C/C=C/c1ccco1	-288.4*
O=c1c2ccccc2[nH]c(=S)n1-c1ccc2c(c1)OCCO2	-105.4*
CCc1ccc(-c2nn(Cc3ccccc3)cc2C=O)cc1	-140.0*
Cc1cccc(-n2c(/C=C/c3ccc([N+](=O)[O-])o3)nc3ccccc3c2=O)c1	-211.5*
O=Cc1cn(Cc2cccc(F)c2)c2ccccc12	52.4
COc1ccc(-c2cc(=Nc3cccc(C(=O)O)c3)c3cc(C)ccc3o2)cc1	-80.7*
CCCCCCn1c(=O)c(C(=O)Nc2ncccc2O)c(O)c2ccccc21	91.9
CC(C)c1ccc(N2C(=O)NC(=O)/C(=C/C=C/c3ccco3)C2=O)cc1	-129.5*
CC(=O)O[C@@]12CO[C@@H]1C[C@@H](O)[C@@]1(C)C(=O)[C@H](O)C3=C(C)[C@@H](OC(=O)[C@H](O)[C@@H](NC(=O)c4ccccc4)c4ccccc4)C[C@@](O)([C@@H](OC(=O)c4ccccc4)C12)C3(C)C (stereo partly specified)	113.4
Cn1cnc([N+](=O)[O-])c1Sc1ccc([N+](=O)[O-])cc1	-66.0*
Cc1ccc2nc(N3CCN(C)CC3)[nH]c2c1	-95.5*
SMILES	aSyn UTR act
CC(=O)c1ccc(-c2ccccc2)cc1	-80.9*
O=C1NC(=O)C(C(CC(=O)c2ccccc2)c2ccccc2)C(=O)N1 (stereo unspecified)	-65.2*
O=C(C1CC(c2ccc(F)cc2)=NO1)N1CCC2(CC1)OCCO2 (stereo unspecified)	-127.2*
Nc1ccccc1C(=O)OCC(=O)N1CCc2ccccc21	-167.7*
Cc1nc2cc(-c3ccccc3)nn2c(C)c1CCC(=O)N1CCC2(CC1)OCCO2	79.3
O=C1NC(=O)C(=Cc2cccc(OCCOc3ccccc3)c2)C(=O)N1	-86.8*
O=C(C1CC(c2ccc(Cl)c(Cl)c2)=NO1)N1CCC2(CC1)OCCO2 (stereo unspecified)	-130.9*
CN1CCC(N(C)c2nc(-c3ccc([N+](=O)[O-])cc3)nc3ccccc23)CC1	75.1
Nc1c2c(nc3sc4c(c13)CCCCC4)CCCC2	-138.8*
FC(F)(F)c1ccc(NC2=NCCCS2)cc1	-68.7*
C[C@@]1(CO)[C@H](O)CC[C@@]2(C)[C@H]1CC[C@H]1C[C@@H]3C[C@@]12CC[C@]3(O)CO	73.3
CCOc1ccc(-c2c(C)n(-c3ccc(OCC)cc3)c3[n+]2CCCCC3)cc1	62.0
Cc1ccc(N2C(=O)NC(=O)C3(Cc4ccccc4N4CCN(c5ccccc5)CC43)C2=O)cc1 (stereo unspecified)	-70.5*
Cc1ccc(N2C(=O)NC(=O)/C(=C/c3cnn(-c4ccc(C)cc4)c3)C2=O)cc1	-72.4*
Cc1nc2ccccc2c(=O)n1-c1ccc(Br)cn1	-176.1*
Cn1c(O)c(C(=N)COc2ccccc2)c(=O)n(C)c1=O	-67.5*
O=C(NC1(C(F)(F)F)Oc2ccc(Cl)cc2O1)N1CCC2(CC1)OCCO2 (stereo unspecified)	-72.7*
CCCCn1c(O)c(/C(C)=N/NC(=O)Nc2ccccc2)c(=O)[nH]c1=O	-99.2*
COc1cc2c(cc1OC)-c1c(OC)c(OC)c(OC)c3ccnc(c13)C2=O	103.6
Cc1ccc(N2C(=O)NC(=O)/C(=C\C=C\c3ccco3)C2=O)cc1	-92.5*
CN(C)C(=O)On1c(-c2ccccc2)nc2ccc(Cl)cc21	-71.1*
CCCCCn1c(=O)c(C(=O)NCc2ccncc2)c(O)c2ccccc21	65.3
N#CSCC(=O)N1c2ccccc2CCc2ccccc21	-84.0*
O=C(Nc1cccc(Cl)c1)OC1CN2CCC1CC2 (stereo unspecified)	-64.0*
CCC(C)C(=O)N[C@@H](c1ccccc1)[C@@H](O)C(=O)O[C@H]1C[C@@]2(O)[C@@H](OC(=O)c3ccccc3)C3[C@](C)(C(=O)[C@H](OC(C)=O)C(=C1C)C2(C)C)[C@@H](O)C[C@H]1OC[C@@]31OC(C)=O (stereo partly specified)	103.3
SMILES	aSyn UTR act
O=C(Nc1ccc(OC(=O)N2CCCCC2)cc1)N1CCOCC1	88.9
Cc1ccccc1NC(=O)CCl	-71.1*
CN1C(=O)/C(=C/c2ccc(N3CCCCCC3)o2)C(=O)NC1=S	-185.6*
CCC(=Nc1cc(OC)ccc1OC)c1c(O)[nH]c(=O)[nH]c1=O	71.3
O=C1NC(c2cccnc2)Nc2sc3c(c21)CCCC3 (stereo unspecified)	-97.5*
CCC(C)c1ccc(N2C(=O)NC(=O)/C(=C/c3cccn3CCOc3ccc(C)cc3)C2=O)cc1 (stereo unspecified)	-65.0*
CCN1C(=O)C(=Cc2ccc(C)s2)C(=O)N(CC)C1=S	-157.6*
Cc1cc(N2CCOCC2)nc2ccc(NC(=O)CCC(=O)N3CCC4(CC3)OCCO4)cc12	-88.3*
O=C(Nc1ccc(Cl)cc1)OC1CN2CCC1CC2 (stereo unspecified)	-114.1*
Cc1cc(N(CCCl)CCCl)ccc1/C=N/N=C(\N)c1cnccn1	-73.5*
C[C@]12CCC3C(CCC4=CC(O)CC[C@@]43/C=N/O)C1(O)CCC2C1=CC(=O)OC1 (stereo partly specified)	113.0
CCOC(=O)c1c(N)n(CCCOC(=O)c2ccco2)c2nc3ccccc3nc12	114.3
CC(=O)O[C@H]1C(=O)[C@@]2(C)C([C@H](OC(=O)c3ccccc3)[C@]3(O)C[C@H](OC(=O)[C@H](O)[C@@H](NC(=O)Cc4ccccc4)c4ccccc4)C(C)=C1C3(C)C)[C@]1(OC(C)=O)CO[C@@H]1C[C@@H]2O (stereo partly specified)	93.4
C/C(=N\N1CCCCC1)c1c(O)[nH]c(=O)[nH]c1=O	57.9
CC/C(=N\N1CCCCC1)c1c(O)[nH]c(=O)[nH]c1=O	59.2
CC(Cc1ccccc1)N1Cc2ccccc2C1 (stereo unspecified)	-65.1*
CC(C)(C)c1ccc(C(=O)C2CCCN(Cc3ccon3)C2)cc1 (stereo unspecified)	-123.7*
Cc1nc2c(=O)n(C)c(=O)nc-2n(C)n1	114.8

Screening data: PubChem, Broad Institute
